Source: PubChem (National Center for Advancing Translational Sciences (NCATS))
Hits are enriched below; roughly 10% of the tested compounds scored in any of these assays.
HEK cytotox: Cytotoxic Profiling in HEK 293 Cell Line of Diverse Libraries Using Quantitative High-Throughput Screening; HEK 293 viability, ATP luminescence (CellTiter-Glo), 48-72 h; Potency, µM (top dose mostly 115 µM), for inactives: at the top dose activity change, negative = cytotoxicity, hits mostly inhibitors; 94,000 compounds, 6.6% hits; AID 1345083, 2018; also: nearly all actives have a fitted effect of over 60% in size
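ATP-coupled CellTiter-Glo luminescence served as viability read-out, recorded 10 min after reagent addition at room temperature. HEK 293 cells, 250 cells/well, had been incubated with pintool-transferred compound for 48 or 72 hr at 37 degree Celsius.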
NIH3T3 tox: Cytotoxic Profiling in NIH 3T3 Cell Line of Diverse Libraries Using Quantitative High-Throughput Screening; 94,000 compounds, 4.3% hits; AID 1345082, 2018; Potency, µM (top dose mostly 96.7 µM), for the others: at the highest dose activity change, negative = cytotoxicity, hits mostly inhibitors; NIH 3T3 viability, CellTiter-Glo ATP luminescence, 48-72 h; also: nearly all actives have a fitted effect of over 55% in size
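Cells were seeded at 400 per well, treated with pin-transferred compound, and kept 48 or 72 hr at 37 °C before CellTiter-Glo addition and luminescence imaging of cellular ATP.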
hNpr1 antagonist: Natriuretic polypeptide receptor (hNpr1) antagonism - Primary qHTS; Atrial natriuretic peptide receptor 1 (Homo sapiens), P16066; 76,000 compounds, 1.6% hits; HEK293 hNpr1 GloSensor cGMP, ANP-stimulated luminescence; Potency, µM (top dose mostly 46.3 µM), without a hit: at the highest dose activity change, negative = inhibition, actives largely listed as inhibitors; calls by dose curve; also: nearly all actives have a fitted effect of over 60% in size
Target sequence (P16066 whole entry, looked up): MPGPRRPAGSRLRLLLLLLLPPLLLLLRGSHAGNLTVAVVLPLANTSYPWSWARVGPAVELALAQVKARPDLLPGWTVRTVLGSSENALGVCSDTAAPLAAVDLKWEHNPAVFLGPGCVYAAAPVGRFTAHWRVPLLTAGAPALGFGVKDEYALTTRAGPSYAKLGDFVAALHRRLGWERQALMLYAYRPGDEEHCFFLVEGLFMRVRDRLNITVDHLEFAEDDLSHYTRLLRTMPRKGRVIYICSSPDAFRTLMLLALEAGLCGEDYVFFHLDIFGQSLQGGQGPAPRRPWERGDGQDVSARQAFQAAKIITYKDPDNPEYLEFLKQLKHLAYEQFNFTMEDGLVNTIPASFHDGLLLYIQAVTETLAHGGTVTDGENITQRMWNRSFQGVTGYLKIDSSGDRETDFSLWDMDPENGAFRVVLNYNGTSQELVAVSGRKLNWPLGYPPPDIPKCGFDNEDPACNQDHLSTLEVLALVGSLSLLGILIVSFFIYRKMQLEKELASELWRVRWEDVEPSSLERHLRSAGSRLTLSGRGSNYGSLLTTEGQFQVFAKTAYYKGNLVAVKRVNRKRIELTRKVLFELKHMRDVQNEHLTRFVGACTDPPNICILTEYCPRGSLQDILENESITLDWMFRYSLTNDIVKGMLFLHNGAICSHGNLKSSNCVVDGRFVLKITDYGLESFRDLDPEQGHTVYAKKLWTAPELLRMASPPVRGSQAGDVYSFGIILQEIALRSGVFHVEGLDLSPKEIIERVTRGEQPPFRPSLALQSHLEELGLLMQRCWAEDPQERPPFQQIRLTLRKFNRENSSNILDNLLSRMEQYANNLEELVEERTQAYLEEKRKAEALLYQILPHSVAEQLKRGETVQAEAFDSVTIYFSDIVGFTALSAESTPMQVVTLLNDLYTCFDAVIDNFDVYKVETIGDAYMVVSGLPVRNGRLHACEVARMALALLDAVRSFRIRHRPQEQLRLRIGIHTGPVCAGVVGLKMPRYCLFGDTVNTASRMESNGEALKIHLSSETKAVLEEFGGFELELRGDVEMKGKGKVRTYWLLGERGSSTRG
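HEK293 cells stably expressing human Npr1 and cGMP GloSensor pGS-40F, loaded 2 h with 2% GloSensor reagent, given compound 30 min at room temperature. Luminescence read before and 20 min after 0.1 nM hNppA.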
FLuc inh: Firefly luciferase inhibition profiling of diverse chemical library using quantitative high-throughput screening. Luciferin 4-monooxygenase (Photinus pyralis), P08659. purified P. pyralis luciferase, luminescence, biochemical. Potency, µM (doses to about 115 µM), actives largely listed as inhibitors. 76,000 compounds, 2.5% hits; also: nearly all actives have a fitted effect of over 65% in size
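Cell-free enzyme assay, 10nM P. pyralis luciferase, luciferin and ATP each at 10uM. Inhibition profiled over a 6-point titration, read as luminescence.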
GPT2 inh: Primary qHTS assay for inhibitors of Glutamate pyruvate transaminase 2 (GPT2) | Recombinant GPT2, coupled pyruvate oxidase/HRP Amplex Red fluorescence | Potency, µM (top dose mostly 57.7 µM), for inactives: top-dose activity change, negative = inhibition, hits mostly inhibitors | 100,000 compounds, 0.25% hits; also: nearly all actives have a fitted effect of over 60% in size
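Inhibition is scored from Amplex Red fluorescence generated when pyruvate oxidase and HRP act on pyruvate released by GPT2. Reactions contain 10ng/uL enzyme, 250uM a-KG and 2mM L-alanine and run 30 min at room temperature.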
* hit, by the source's call; i = inactive; ? = inconclusive; . = no result given; [ ] = remark or other dose. Unless noted, calls follow the shape of the dose curve; as a rule, active = well fitted curve in the direction sought with a large enough effect; inconclusive = small, poorly fitted or top-dose-only effect, or another doubt; inactive = no such curve, though single readings can be large; an effect the other way counts as inactive or inconclusive. % is scaled to controls: 0 for no effect and ±100 for the full control effect; potency is read from the fitted curve at half-maximal effect.

SMILES | HEK cytotox | NIH3T3 tox | hNpr1 antagonist | FLuc inh | GPT2 inh
COc1ccc(N2CC(c3noc(-c4ccc(F)cc4)n3)CC2=O)cc1OC (centres undefined) | ? | -17% | -11% | i | -4%
COc1cccc(C(=O)N2CCC(N3C[C@H](O)C[C@H]3C(=O)N3CC=C(c4ccccc4)CC3)CC2)c1 | 79µM* | -28% | -3% | i | 2%
Cc1cc(C)cc(-c2ccc(CN3CCCC(NC(=O)c4ccc(Cl)nc4)C3)cc2)c1 (centres undefined) | ? | -12% | . | . | 5%
Cc1ccc(C2Cn3nnc(C(=O)N4CCC(C(=O)NC(C)c5ccccc5)CC4)c3CO2)cc1 (centres undefined) | -30% | -10% | 3% | ? | i
Cc1nc2ncccn2c1C(=O)N1CCC(c2[nH]ncc2-c2ccccc2)CC1 | ? | ? | -9% | i | i
O=C(NCc1cccc(C(F)(F)F)c1)c1cn2cc(-c3ccc(F)cc3)sc2n1 | ? | 40µM* | . | . | i
O=C(Cc1ccccn1)NC1CCN(c2nc3ncccc3o2)C1 (centres undefined) | -13%[172 µM] | -13%[138 µM] | . | . | i
Cc1ccc(C2Cn3nnc(C(=O)N4CCC(C(=O)NCc5ccc(F)cc5F)CC4)c3CO2)cc1 (centres undefined) | -1% | i | -2% | ? | i
COCCN1Cc2ccc(NCc3ccccc3)nc2C(C)(C(=O)Nc2ccccc2)C1 (centres undefined) | 50µM* | ? | -14%[70.6 µM] | i | -10%[88.5 µM]
CN(Cc1cccnc1)c1ccc2ncc(Nc3cccc(N[S+](C)(=O)[O-])c3)n2n1 | -15%[172 µM] | ? | -3%[70.6 µM] | i | 1%[88.5 µM]
O=C(Nc1ccc(F)cc1)C1CCN(C(=O)c2ncn3c2COC(c2ccc(F)cc2)C3)CC1 (centres undefined) | 0% | -17% | -13% | 32µM* | i
CC1=C[C@@H](CNC(C)C)[C@H](C(C)C)C[C@H]1Cc1nnc(C(C)(C)C)o1 | -1%[172 µM] | -5%[138 µM] | -3%[70.6 µM] | i | -11%[88.5 µM]
O=C1NCCOCCN(C(=O)Nc2ccc3c(c2)OCCO3)[C@@H]2CCCC[C@H]12 | -1% | -2% | -23% | 16µM* | i
CC(Nc1ccc(-c2nc(CCCc3ccccc3)no2)cn1)c1cnn(C)c1 (centres undefined) | ? | ? | -24% | 16µM* | i[11.5 µM]
Cc1ccc(C(=O)N2CCN(C(=O)c3nnn4c3COC(c3ccc(C)cc3)C4)CC2)cc1 (centres undefined) | ? | -14% | -25% | i | -3%
COc1ccccc1N1CCN(C[C@@H]2C=C(C)[C@H](Cc3nnc(-c4cncn4C)o3)C[C@H]2C(C)C)CC1 | 13µM* | 35µM* | -14% | i | i
CN(C)CCNC(=O)C1CCc2sc(C(=O)N3CCOCC3)cc2C1 (centres undefined) | 0% | 4% | -2% | i | -6%
Cc1ccccc1-c1cc2c(nc1-c1ccccc1)nc(C(=O)NCCN(C)C)n2C | 35µM* | 25µM* | ? | i | i
COc1cc(OC)c(-c2nc3ccc(-c4ccc(OC)c(OC)c4OC)cc3o2)cc1OC | ? | 32µM* | -21% | i | ?
O=C(c1ccc(Cl)cc1)N1CCC(n2cc(-c3nc(-c4ccccc4)no3)nn2)C1 (centres undefined) | 22µM* | -55% | ? | ? | i
CC(C)NC(=O)N(C1CC1)C1CCOC2(CCN(C(=O)CCCc3ccccc3)CC2)C1 (centres undefined) | ? | ? | -17% | ? | i
CN1CC(=O)N(c2ccccc2F)Cc2c(NCCc3ccccc3)ncnc21 | 45µM* | ? | 0% | i | ?
Cc1cc(C)n(-c2cccc(CN(C)C(=O)c3cn(Cc4ccc(Cl)cc4)nn3)c2)n1 | ? | ? | -25% | i | -9%
Cc1ccsc1C(=O)N1CCOc2ccc(CN3CCc4ccccc4C3)cc2C1 | 35µM* | ? | -29% | i | i
CC(C)CNc1ccc2c(n1)C(C)(C(=O)NCCc1cnc[nH]1)CN(Cc1ccccc1)C2 (centres undefined) | ? | 32µM* | 3% | i | -9%
